High-throughput results (PubChem)
Sampled rows, rich in hits. Any-hit rate of the full collection: about 17%.
TDP1 cell CPT: growth inhibition of DT40 Tdp1-/-;hTDP1 cells with camptothecin (screen for TDP1 inhibitors) | chicken DT40 Tdp1-/-;hTDP1 cells + 20 nM CPT, ATP luminescence, 48 h | AID 686979 | Potency, µM (top dose mostly 46.2 µM), hits mostly inhibitors | hit rate 12% among 420,000; further: nearly all actives have a fitted effect of over 55% in size
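Chicken DT40 Tdp1-/- cells complemented with human TDP1, 400 cells/well, exposed to compounds plus 20 nM camptothecin for at least 48 h at 37 C; viability read as ATP content by CellTiter-Glo luminescence.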
DT40 TDP1 no CPT: qHTS for Inhibitors of human tyrosyl-DNA phosphodiesterase 1 (TDP1): qHTS in cells in absence of CPT; Potency, µM (top dose mostly 46.2 µM), most hits filed as inhibitors; DT40 Tdp1-/- hTDP1 cells, no CPT, ATP luminescence, 48 h; hit rate 15% among 420,000; further: nearly all actives have a fitted effect of over 55% in size
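No-CPT arm: Tdp1-/-;hTDP1 DT40 cells (400/well) plus compounds, incubated ≥48 hr at 37 °C. Readout CellTiter-Glo luminescence.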
HepG2 tox: HepG2 cytotoxicity, counter-screen for TGF-b inhibitors. HepG2 CAGA-GFP viability, ATP luminescence, 18 h. Potency, µM (titrated, usually from 46.1 µM), actives largely listed as cytotoxic. hit rate 0.76% among 410,000
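CellTiter-Glo luminescence gave cytotoxicity after 18 hours at 37 degrees C. The cells were HepG2 CAGA-GFP in 1% FBS DMEM, stimulated with 500 pg/mL TGF-beta after compound addition. %Activity was normalised to no-cell wells (complete cell-killing) and DMSO (no toxicity), and curves were fitted and classified.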
TGFb SMAD3 inh: TGF-b pathway inhibition; Potency, µM (series often up to 46.1 µM), usual class: inhibitors; HepG2 CAGA-GFP TGF-b/SMAD3 reporter, GFP fluorescence, 18 h; TGF-beta stimulated, 500 pg/mL final; hit rate 1.2% among 410,000; further: nearly all actives have a fitted effect of over 65% in size
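First, reporter cells (HEPG2 CAGA-GFP) rested 2 h at 37 degrees C. Next, compounds were pinned in and TGF-beta added to 500 pg/mL final. After 18 h, GFP was imaged per cell and summed per well.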
S2 tox: cell viability loss in ATXN counter-screen. hit rate 0.49% among 400,000. AID 651635. Potency, µM (series often up to 56.7 µM), hits mostly cytotoxic. S2 cells (HEK-293 line with an ATXN2-luciferase reporter) viability, CellTiter-Fluor protease fluorescence, 24 h; further: nearly all actives have a fitted effect of over 40% in size
ATXN2 expr inh: reduces ATXN2 reporter expression in HEK-293 cells; HEK-293 ATXN2-luciferase reporter, luminescence, 24 h; Potency, µM (titrated, usually from 57 µM), usual class: inhibitors; hit rate 0.72% among 360,000; AID 1745845; further: nearly all actives have a fitted effect of over 55% in size
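ATXN2-luciferase reporter cells (luciferase flanked by upstream and downstream ATXN2 gene portions) were treated 24 h at 37 °C with compounds at up to 57 uM. SteadyGlo luminescence gave expression; GF-AFC fluorescence gave viability.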
Of the large screens only hits and unclear results are named; the others gave an inactive call. The call rests on the fitted dose curve; in most records, active means well fitted curve in the direction sought with a large enough effect; inconclusive means small, poorly fitted or top-dose-only effect, or another doubt; inactive means no such curve, though single readings can be large; an effect the other way counts as inactive or inconclusive.

CC(C)NS(=O)(=O)c1ccc(CCC(=O)Nc2cc(Cl)ccc2Oc2ccccc2)cc1	TDP1 cell CPT 23µM, DT40 TDP1 no CPT 23µM, S2 tox inconclusive
COc1cc(C(=O)OC(C)c2ccc(F)cc2)ccc1OCC(=O)N1CCOCC1 (centres undefined)	TDP1 cell CPT inconclusive, DT40 TDP1 no CPT 23µM
Cc1nn(C)cc1C(C(=O)NC1CCCCC1)N(CCc1ccccc1)C(=O)c1cnccn1 (centres undefined)	S2 tox inconclusive, ATXN2 expr inh inconclusive
COc1ccccc1NS(=O)(=O)c1cc(NC(=O)Nc2cccc(C)c2)ccc1N1CCCCC1	TDP1 cell CPT 15µM, DT40 TDP1 no CPT 9.2µM
Cc1cc(C)cc(NC(=O)C2CC(=O)N(c3ccccc3)C2)c1 (centres undefined)	DT40 TDP1 no CPT inconclusive
COc1ccc(C(=O)N/C(=C\c2cn(C)c3ccccc23)C(=O)N2CCOCC2)cc1OC	none
CCC1C(=O)C[C@H]2CCN3C(=O)CCCC1C23 (some centres undefined)	none
O=C(CN1C(=O)/C(=C/c2cccc(Br)c2)SC1=S)N1CCCC1	TDP1 cell CPT 3.3µM, DT40 TDP1 no CPT 9.2µM, S2 tox inconclusive
O=C1OC(c2ccccc2)(N(Nc2ccccc2)c2ccccc2)c2ccccc21 (centres undefined)	TDP1 cell CPT inconclusive, DT40 TDP1 no CPT 23µM (no result: ATXN2 expr inh)
O=C(CSc1nc2ccccc2c(=O)[nH]1)N1CCN(S(=O)(=O)c2ccccc2)CC1	TDP1 cell CPT inconclusive
CCCCC(=O)N1CCN(c2nc3ccc(Cl)cc3s2)CC1	TDP1 cell CPT 16µM, DT40 TDP1 no CPT inconclusive
CN(CC(=O)Nc1ccccc1C(=O)NC1CC1)Cc1ccc(N(C)C)cc1	none
COc1ccc2c(CN3CCN(Cc4ccccc4)CC3)cc(=O)oc2c1	TDP1 cell CPT inconclusive, DT40 TDP1 no CPT 23µM (no result: ATXN2 expr inh)
COc1ccc(CNC(=O)CCC2N=C3c4ccccc4N=C(SCC(=O)NCCc4ccc(OC)c(OC)c4)N3C2=O)cc1 (centres undefined)	DT40 TDP1 no CPT inconclusive, S2 tox inconclusive
CCOc1cc(NCc2ccccc2)c2ncn(C(C)C)c2c1	TDP1 cell CPT inconclusive, DT40 TDP1 no CPT 23µM, S2 tox inconclusive, ATXN2 expr inh inconclusive
COc1ccc(NC(=O)Cn2nnc(-c3ccccc3NC(=O)c3cccs3)n2)cc1	TDP1 cell CPT inconclusive, DT40 TDP1 no CPT inconclusive, S2 tox inconclusive, ATXN2 expr inh inconclusive
CCCNC(=S)N1CCC(NC(=O)C2CCCCC2)CC1	TDP1 cell CPT 16µM, DT40 TDP1 no CPT inconclusive, S2 tox inconclusive
COc1ccc(N(C)S(=O)(=O)c2cccc(C(=O)NC3CCCCCC3)c2)cc1	DT40 TDP1 no CPT inconclusive
CCOC(=O)N1CCC(NC(=O)c2cc3c(-c4ccc(OC)c(OC)c4)nn(C)c3s2)CC1	TDP1 cell CPT inconclusive, DT40 TDP1 no CPT 21µM
CCOc1cc(N2CCOCC2)c(OCC)cc1NC(=O)CN1C(=O)NC2(CCCCC2C)C1=O (centres undefined)	S2 tox inconclusive
Cc1nc(C(C)NC2CCN(c3cccc(NC(=O)c4ccncc4)c3)CC2)cs1 (centres undefined)	TDP1 cell CPT inconclusive (no result: HepG2 tox, TGFb SMAD3 inh, ATXN2 expr inh)
Cc1ccc(CNC(=O)CSc2ncc(S(=O)(=O)c3ccc(C)c(Cl)c3)c(=O)[nH]2)cc1	none (no result: TDP1 cell CPT, DT40 TDP1 no CPT)
Cc1cc(C)cc(NC(=O)C[n+]2ccccc2)c1	none
COc1ccc(CC(=O)NNC(=O)c2ccc(Br)s2)cc1OC	S2 tox inconclusive, ATXN2 expr inh inconclusive
Nc1c(C(=O)Nc2ccc(Br)cc2)sc2nc(N3CCOCC3)c3c(c12)CCCC3	TDP1 cell CPT 21µM, DT40 TDP1 no CPT inconclusive (no result: ATXN2 expr inh)
O=C(O)c1ccc(CNC(=O)c2ccc3c(c2)OCCO3)cc1	none
CCN(CC)CCOC(=O)c1ccc(NC(=O)c2cc3cc(OC)ccc3oc2=O)cc1	TDP1 cell CPT 0.041µM, DT40 TDP1 no CPT 0.0058µM
O=C(O)c1cccc(NC2=C(Cl)C(=O)c3ccccc3C2=O)c1	TDP1 cell CPT 12µM, DT40 TDP1 no CPT 13µM, TGFb SMAD3 inh inconclusive, S2 tox 25µM, ATXN2 expr inh inconclusive
CCc1c(-c2ccccc2)ncn1Cc1cccc(-c2ccccc2)c1	TDP1 cell CPT 8.2µM, DT40 TDP1 no CPT 8.2µM (no result: HepG2 tox, TGFb SMAD3 inh, S2 tox, ATXN2 expr inh)
CCN(CC)CCCOc1cc2nc(N3CCCN(C)CC3)nc(NC3CCN(C)CC3)c2cc1OC	TDP1 cell CPT inconclusive, DT40 TDP1 no CPT inconclusive, TGFb SMAD3 inh inconclusive (no result: S2 tox, ATXN2 expr inh)
COc1ccc(-c2nc3ccccn3c2Nc2ccccc2C)cc1	TDP1 cell CPT 11µM, DT40 TDP1 no CPT inconclusive (no result: HepG2 tox, TGFb SMAD3 inh, S2 tox, ATXN2 expr inh)
COCC(C)n1c(SCC(=O)Nc2sccc2C(N)=O)nc2ccccc2c1=O (centres undefined)	TDP1 cell CPT 21µM, DT40 TDP1 no CPT 7.3µM, S2 tox inconclusive
CC(C)(C)NS(=O)(=O)c1cc(C(=O)Nc2sccc2C#N)ccc1Cl	TDP1 cell CPT 16µM, DT40 TDP1 no CPT 12µM, TGFb SMAD3 inh inconclusive, S2 tox inconclusive
O=C(O)c1ccccc1C(=O)N1CCN(c2cccc(Cl)c2)CC1	none
CCN(CC)c1c(C)nc2ccc(C(=O)NCc3ccc4c(c3)OCO4)cn12	DT40 TDP1 no CPT inconclusive
O=C(COC(=O)c1cc(Cl)ccc1O)NCCC1=CCCCC1	none
C=CCn1c(SCC(=O)c2ccc(O)c(O)c2)nnc1-c1ccc(OC)cc1	TDP1 cell CPT 21µM, DT40 TDP1 no CPT 16µM
COc1ccc(OC)c(C2CC(=O)c3c([nH]c(C(=O)OCc4ccc(C)cc4)c3C)C2)c1 (centres undefined)	TDP1 cell CPT 4.6µM, DT40 TDP1 no CPT 0.65µM (no result: S2 tox, ATXN2 expr inh)
CCOc1ccccc1N1CCN(CC(=O)N(CC(C)C)c2c(N)n(CC(C)C)c(=O)[nH]c2=O)CC1	none
Cc1ccc(OCCCC(=O)Nc2cc(S(=O)(=O)N3CCOCC3)ccc2N2CCOCC2)cc1	TDP1 cell CPT 20.6µM, DT40 TDP1 no CPT 23.1µM
Cc1c(C(=O)N2CCN(Cc3ccc4c(c3)OCO4)CC2)sc2ncnc(N3CCN(c4ccccc4)CC3)c12	TDP1 cell CPT inconclusive, DT40 TDP1 no CPT 4.6µM, TGFb SMAD3 inh inconclusive (no result: ATXN2 expr inh)
Nc1c(N(Cc2ccccc2)C(=O)COc2ccc(F)cc2Cl)c(=O)[nH]c(=O)n1Cc1ccccc1	TDP1 cell CPT inconclusive
C#CCOCCOCCOCCNc1nc(N2CCN(C(=O)Cn3cc(CC(C)O)nn3)CC2)nc(N2CCN(C(=O)[C@H](C)n3cc(CCCN=C(N)N)nn3)CC2)n1 (some centres undefined)	none
